Screens as filed in PubChem BioAssay.
Sampled rows, rich in hits. Any-hit rate of the full collection: about 4.5%.
hcDAF12 agonist – H. contortus DAF-12 nuclear receptor activators, primary screen, cell-based, luminescence, HEK293, lit1-tk-luc reporter. HEK293 hcDAF-12 lit1-tk-luc reporter; 0% DMSO, 100% Δ7-dafachronic acid. activation, % at 6.8 µM. hit rate 1.4% among 370,000. AID 652067, 2013;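 active = activation above the mean of all tested compounds plus 3 SD, cut at about 5.5% in these data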
FXN GAA850 act – FXN promoter activators, primary screen, cell-based, luciferase luminescence, HEK293 lucGAA850 | HEK293 lucGAA850 FXN promoter luciferase reporter, 24 h; percent of 10 µM SAHA response | activation, % at 6 µM | hit rate 0.56% among 360,000;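 active = activation above the average of all compounds screened plus 3 SD, cutoff fixed separately per campaign, cut at about 7.5% in these data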
ssDAF-12 act – S. stercoralis DAF-12 nuclear receptor activators, primary screen, cell-based, luminescence, HEK293, GRIP1 co-expression, lit1-tk-luc | Nuclear hormone receptor DAF-12 (Strongyloides stercoralis) | HEK293 ssDAF-12/GRIP1 lit1-tk-luc reporter; % of 3 µM dafachronic acid response | activation, % at 6.8 µM | hit rate 1% among 370,000 | AID 652126, 2013;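 active = activation above the mean over all tested compounds plus 3 SD, cut at about 0.9% in these data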
DAX1 inh-1 – DAX1 (NR0B1) inhibitors, primary screen, cell-based, HEK293, Gal4-DAX1, luciferase luminescence. inhibition, % at 6.75 µM. AID 504766, 2011. hit rate 0.99% among 340,000. HEK293 Gal4-DAX1 luciferase reporter. Nuclear receptor subfamily 0 group B member 1 (Homo sapiens), P51843;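 active = inhibition above the mean over all tested compounds plus 3 SD, cut at about 4.2% in these data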;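 note: inhibition shows as a rise in luminescence from relieved DAX1 repression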
Target sequence (P51843 207-470 limits assumed): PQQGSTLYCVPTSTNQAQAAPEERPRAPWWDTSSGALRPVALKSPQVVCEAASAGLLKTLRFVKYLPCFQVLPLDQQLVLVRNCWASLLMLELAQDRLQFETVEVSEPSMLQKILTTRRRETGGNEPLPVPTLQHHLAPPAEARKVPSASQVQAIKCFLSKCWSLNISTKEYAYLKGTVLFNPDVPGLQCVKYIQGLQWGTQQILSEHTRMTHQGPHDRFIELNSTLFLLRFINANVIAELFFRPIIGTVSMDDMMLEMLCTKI
hgDAF-12 ag – H. glycines DAF-12 receptor agonists, primary screen, cell-based, luminescence, HEK293, GAL4 fusion, UAS-luciferase | Nuclear hormone receptor DAF-12 (Heterodera glycines), GAL4 fusion | HEK293 GAL4-hgDAF12 UAS-luciferase reporter, agonist luminescence; normalized to butyrate control | activation, % at 6.8 µM | hit rate 1.8% among 370,000;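 active = activation above a cutoff set at the mean of all screened compounds plus 3 SD, cut at about 10% in these data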
DAX1 inh-2 – DAX1 (NR0B1) inhibitors on StAR promoter, primary screen, cell-based, luminescence, SF-1 (NR5A1), full-length DAX-1. HEK293T StAR-luciferase reporter, SF-1/DAX-1 repression relief. inhibition, % at 6.8 µM. hit rate 1.1% among 370,000;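 active = inhibition above the mean over all tested compounds plus 3 SD, cut at about 3.6% in these data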;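 note: higher inhibition means more luminescence from relief of DAX-1 repression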
DAX1 conf – DAX1 (NR0B1) inhibitors relieving SF-1 repression, confirmation, cell-based, luminescence, HEK293T, full-length DAX-1, SF-1 activated StAR promoter. HEK293T StAR-promoter luciferase reporter, SF-1/DAX-1 repression. inhibition, % at 6.8 µM. hit rate 87% among 2,400. shares compounds with DAX1 inh-2;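 active = inhibition above the average of every tested compound plus 3 SD, cut at about 3.8% in these data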
SF1 AF2mut Luc – StAR reporter signal changes without DAX1, counter-screen for DAX1 inhibitor project, cell-based, luminescence, AF-2 mutant SF-1, transactivation; shares compounds with DAX1 inh-2; HEK293 StAR-luciferase, SF-1 AF2 mutant; inhibition, % at 6.8 µM; hit rate 78% among 2,400; AID 652136, 2013;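 active = inhibition above the mean of all tested compounds plus 3 SD, cut at about 3% in these data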
LXR ag – LXR agonists, Gal4 luciferase reporter, confirmation, counter-screen for hcDAF-12 agonist project, cell-based, luminescence, HEK293, H. contortus campaign. shares compounds with hcDAF12 agonist. HEK293 Gal4-LXR tk-luc reporter, 24 h; normalized: DMSO 0%, positive control 100%. activation, % at 6.8 µM. 3,400 tested, under 10 active;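 active = mean percent activation of the reporter above a cutoff set as the average over tested compounds plus their standard deviation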
Target sequence (P55055 whole entry, looked up, the tested form may be a part): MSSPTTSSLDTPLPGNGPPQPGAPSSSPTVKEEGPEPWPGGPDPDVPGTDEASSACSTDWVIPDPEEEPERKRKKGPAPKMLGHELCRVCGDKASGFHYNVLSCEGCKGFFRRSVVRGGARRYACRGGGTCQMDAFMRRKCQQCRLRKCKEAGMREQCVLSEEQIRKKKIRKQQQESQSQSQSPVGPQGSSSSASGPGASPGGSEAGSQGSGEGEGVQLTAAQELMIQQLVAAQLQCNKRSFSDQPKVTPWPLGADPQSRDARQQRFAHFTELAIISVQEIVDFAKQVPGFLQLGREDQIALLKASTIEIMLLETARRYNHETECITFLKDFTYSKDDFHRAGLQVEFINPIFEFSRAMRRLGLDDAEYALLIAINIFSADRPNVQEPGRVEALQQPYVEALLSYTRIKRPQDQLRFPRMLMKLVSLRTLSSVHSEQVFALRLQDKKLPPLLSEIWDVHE
hcDAF12 ag – H. contortus DAF-12 receptor agonists, confirmation, cell-based, luminescence, HEK293, lit1-tk-luc, triplicate; shares compounds with hcDAF12 agonist; HEK293 hcDAF-12 lit1-tk-luc reporter; % of Δ7-dafachronic acid response; activation, % at 6.8 µM; hit rate 61% among 3,400;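 active = mean activation across triplicate tests above the threshold derived from the earlier primary screen, cut at about 5.5% in these data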
hgDAF12 conf – H. glycines DAF-12 receptor agonists, confirmation, cell-based, luminescence, HEK293, GAL4-LBD fusion; shares compounds with hgDAF-12 ag; HEK293 GAL4-hgDAF12 luciferase reporter, agonist mode; percent of butyrate response; activation, % at 6.8 µM; hit rate 80% among 3,300; AID 743050, 2013;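 active = mean activation over triplicate wells above the hit cutoff derived from the earlier primary screen, cut at about 11% in these data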
LXRb DAF12 ctr – LXR agonists, Gal4 luciferase reporter, confirmation, counter-screen for hgDAF-12 agonist project, cell-based, luminescence, HEK293, H. glycines campaign; shares compounds with hgDAF-12 ag; 24 h; activation, % at 6.8 µM; 3,300 tested, under 10 active;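 active = mean activation of the triplicate above a set limit carried over from the primary screen, none filed active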
A number is an active result; i = inactive; nt = no result shown.

SMILES | hcDAF12 agonist | FXN GAA850 act | ssDAF-12 act | DAX1 inh-1 | hgDAF-12 ag | DAX1 inh-2 | DAX1 conf | SF1 AF2mut Luc | hgDAF12 conf | LXRb DAF12 ctr | others
Cc1ccc(-c2nc3ccc(Cl)cn3c2Cc2cccc(F)c2)cc1 | i | nt | i | nt | 21 | 6.5 | 9.7 | 4.9 | 11 | i
CC(=O)c1sc(NC(=O)c2ccc(C(C)(C)C)cc2)nc1C | 6.2 | i | i | i | 13.3 | 7.6 | 14.3 | 9.6 | 18.6 | i
CSc1nc(C)c(C(=O)Nc2ccccc2)c(C)c1C#N | i | i | i | i | i | i | nt | nt | nt | nt
CC1CCN(C(=O)/C=C/c2ccc(C(C)(C)C)cc2)CC1 | i | i | i | i | i | i | nt | nt | nt | nt
O=C(O)CCS(=O)(=O)Cc1ccccc1Cl | i | i | i | i | i | i | nt | nt | nt | nt
Cc1cc(C(=O)COC(=O)c2ccc(Cl)c(S(N)(=O)=O)c2)c(C)n1C1CC1 | i | i | i | i | 14 | 8.0 | 8.3 | 5.4 | 15 | i
COC(=O)C1CN(Cc2ccc(Cl)cc2)CCS(=O)(=O)N1Cc1cn(Cc2ccc(OC)cc2)nn1 (stereo not given) | i | nt | i | nt | i | i | nt | nt | nt | nt
O=C(Nc1ccc2ccccc2c1)C(c1ccccc1F)n1c(=O)c(-c2cc3ccccc3[nH]2)nc2ccccc21 (stereo not given) | i | nt | i | nt | i | i | nt | nt | nt | nt
Fc1cccc(Cc2c(-c3ccc(Cl)cc3)nc3ccc(Br)cn23)c1 | i | nt | i | nt | 18 | 4.7 | i | i | i | i
CN(C)c1ccc(N=Nc2nccs2)cc1 | 9.7 | i | 2.2 | i | 18 | 7.0 | 16 | 5.9 | 20 | i | LXR ag=i;hcDAF12 ag=11
O=C(c1cccc(F)c1F)N(Cc1ccccn1)CC1CCCO1 (stereo not given) | i | nt | i | nt | i | i | nt | nt | nt | nt
C=CC[C@]1(O)C(=O)N(c2ccccc2)c2ccccc21 | i | nt | i | nt | i | i | nt | nt | nt | nt
O=C1CC(=O)C(n2cncn2)C(c2c(F)cccc2Cl)C1 (stereo not given) | i | i | i | i | i | i | nt | nt | nt | nt
N#Cc1ccsc1NC(=O)COC(=O)c1ccc(NC(N)=O)cc1 | 8.0 | i | i | i | 17 | 6.0 | 9.7 | 7.1 | 16 | i | LXR ag=i;hcDAF12 ag=5.6
Nc1nn(-c2cccc(F)n2)cc1-c1ccccc1 | 11 | i | 1.1 | i | 17 | 4.6 | 12 | 3.7 | 19 | i | LXR ag=i;hcDAF12 ag=9.3
CCOc1ccc(-c2nnc(-c3cccs3)o2)cc1 | 7.4 | i | i | i | 16.1 | 4.9 | 13.4 | 4.6 | 15.0 | i | LXR ag=i;hcDAF12 ag=7.8
CCOC(=O)[C@]12CCCCC/C=C\1N(CCc1ccc(Cl)cc1)C(=O)[C@H]2CC(=O)NCC1CCCCC1 | i | nt | i | nt | i | i | nt | nt | nt | nt
O=Nc1c2cc3ccccc3[nH]c-2c2ccccc12 | 10 | i | 1.1 | i | 23 | 7.7 | 9.8 | 8.4 | 23 | i | LXR ag=i;hcDAF12 ag=12
CCc1cc(CN2CCOCC2)c(NC(=O)c2ccccc2)s1 | i | i | i | i | i | i | nt | nt | nt | nt
Cc1cc(C)n2nc(SCC(=O)Nc3ccc(F)cc3)nc2n1 | i | i | i | i | i | i | nt | nt | nt | nt
O=C(Nc1ccc2c(c1)Cc1ccccc1-2)c1ccc(Br)o1 | i | i | i | i | i | i | nt | nt | nt | nt
COc1ccc(CC(=O)NCC(=O)N/N=C/c2ccc(C)o2)cc1 | i | i | i | i | i | i | nt | nt | nt | nt
Cc1cccc(-c2noc(-c3ccc4c(c3)OCO4)n2)c1 | i | i | i | i | 13.3 | 4.8 | 12.8 | 5.0 | 14.1 | i
Cc1ccc(C(=O)Cn2nnc3ccccc32)cc1C | 5.9 | i | i | i | 17 | 4.8 | 9.3 | 5.7 | 17 | i
Fc1ccccc1NC(=S)N1CCC(c2ccccc2)C1 (stereo not given) | i | i | i | i | i | i | nt | nt | nt | nt
CCN1CCN(CCNC(=O)c2ccc(CS(=O)c3ccc(Cl)cc3)o2)CC1 (stereo not given) | i | i | i | i | i | i | nt | nt | nt | nt
c1csc(-c2nnc(-c3ccc(N4CCOCC4)cc3)o2)c1 | 5.8 | i | i | i | 15.2 | 5.1 | 14.2 | 6.2 | 18.9 | i
O=c1[nH]c(=O)n(C2CC(O)C(CO)O2)cc1I (stereo not given) | i | i | i | i | 15 | 13 | 23 | 9.3 | 16 | i
Cc1cc(C)c2nc(NC(=O)c3cc(C)on3)sc2c1 | i | i | i | i | i | i | nt | nt | nt | nt
Cc1ccc(OCc2nc(-c3ccccn3)no2)cc1 | 8.9 | i | 0.9 | i | 18 | 5.1 | 16 | 7.2 | 15 | i | LXR ag=i;hcDAF12 ag=i
